Mtb hypoxia rep: Mtb hypoxia fluorescent reporter inhibition | 300,000 compounds, 0.1% hits | M. tuberculosis hypoxia-regulated fluorescent reporter, fluorescence | fluorescence inhibition, % (concentration not given with the values); in the data active = fluorescence inhibition mostly above about 23%, no sharp cut-off; inactive = mostly below about 17%
RN4220 kill: kills Staphylococcus aureus RN4220; AID 1259311; 330,000 compounds, 0.33% hits; S. aureus RN4220 growth, OD600, 16 h; inhibition, % (concentration not given with the values); in the data active = inhibition above about 85%;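 note: plate controls were untreated cells for no effect and reference antibiotic for full effect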
ugtP null kill: growth inhibition of S. aureus ugtP deletion strain; S. aureus RN4220 ugtP deletion, OD600 growth, 16 h; 330,000 compounds, 0.54% hits; growth inhibition, % (no concentration beside the values); in the data active = growth inhibition above about 68%;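 note: plate controls were untreated wells for no effect and antibiotic for full effect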
BJeLR lethal: kills HRASV12-expressing BJeLR cells; inhibition, % (test concentration not listed); 300,000 compounds, 0.17% hits; BJeLR (HRASV12) viability, CellTiter-Glo ATP luminescence, 48 h; in the data active = inhibition above about 50%
CCHF vOTU inh-1: blocks the CCHF virus ovarian tumor domain protease; CCHFV vOTU protease, Pep-AMC fluorescence; inhibition, % at 11.5 µM; 370,000 compounds, 0.55% hits; note: 0% = vehicle wells with enzyme and 100% = no enzyme wells
RecA splice inh: blocks M. tuberculosis RecA intein splicing; P9WHJ3; cell-free RecA intein splicing, fluorescence; inhibition, % (no concentration beside the values); 290,000 compounds, 0.75% hits; in the data active = inhibition above about 30%;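 note: 0% = vehicle wells and 100% = reference inhibitor control wells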
Target sequence (P9WHJ3 whole entry, looked up, canonical isoform): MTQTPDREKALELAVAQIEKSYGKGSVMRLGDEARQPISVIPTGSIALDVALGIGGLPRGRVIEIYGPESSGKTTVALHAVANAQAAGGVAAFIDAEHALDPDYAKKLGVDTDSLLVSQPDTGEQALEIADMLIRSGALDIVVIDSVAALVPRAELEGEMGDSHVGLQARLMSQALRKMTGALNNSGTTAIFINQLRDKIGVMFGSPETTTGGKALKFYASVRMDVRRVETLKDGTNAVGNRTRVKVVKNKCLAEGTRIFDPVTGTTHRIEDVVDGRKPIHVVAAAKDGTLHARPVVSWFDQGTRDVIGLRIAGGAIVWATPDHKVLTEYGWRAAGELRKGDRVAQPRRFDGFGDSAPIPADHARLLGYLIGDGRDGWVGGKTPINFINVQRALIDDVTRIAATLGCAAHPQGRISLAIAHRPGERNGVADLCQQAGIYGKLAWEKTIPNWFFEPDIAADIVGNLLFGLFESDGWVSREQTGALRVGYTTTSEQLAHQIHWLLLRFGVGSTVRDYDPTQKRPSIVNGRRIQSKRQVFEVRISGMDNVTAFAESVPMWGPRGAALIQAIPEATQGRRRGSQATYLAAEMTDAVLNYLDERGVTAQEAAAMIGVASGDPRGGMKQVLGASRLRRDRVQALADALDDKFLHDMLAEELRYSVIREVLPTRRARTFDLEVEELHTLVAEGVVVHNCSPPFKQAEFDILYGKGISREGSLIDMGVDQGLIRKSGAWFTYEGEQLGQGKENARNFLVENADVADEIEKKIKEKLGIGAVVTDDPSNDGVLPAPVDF
CCHF vOTU inh-2: CCHFV vOTU protease inhibition, confirmation; shares compounds with CCHF vOTU inh-1; Recombinant CCHFV vOTU, Pep-AMC fluorescence; inhibition, % at 11.5 µM; 1,900 compounds, 17% hits; AID 686976
Numbers without * were called inactive; / = not tested or not shown. Hits are enriched below; roughly 1.6% of the tested compounds scored in any of these assays. Cut-off read from the data, not from the text of the source, unless noted: active = inhibition above about 30%; inactive = the rest.

SMILES	Mtb hypoxia rep	RN4220 kill	ugtP null kill	BJeLR lethal	CCHF vOTU inh-1	RecA splice inh	CCHF vOTU inh-2
CC(=O)C1=C(C)OC2(O)c3ccccc3C(=O)C12O (configuration not stated)	9.5	1.9	13.3	-7.9	71.1*	8.6	-8.3
COc1ccc(NS(=O)(=O)c2cccc(C(=O)N3CCN(C/C=C/c4ccccc4)CC3)c2)cc1	/	/	/	/	30.1*	/	-10.6
Cc1ccc(C(=O)Nn2c(N)c(S(=O)(=O)c3ccc(C)cc3)c3nc4ccccc4nc32)cc1	-1.9	2.9	-10.3	0.8	-14.0	1.1	/
CC(C)(C)C(=O)[C@@H]1[C@@H]2C(=O)N(c3ccc4c(c3)OCCO4)C(=O)[C@@H]2C2c3ccccc3C=CN21 (some centres not stated)	/	-3.4	2.0	1.9	53.5*	9.2	-6.6
COc1ccccc1NC(=S)N1CCN(CC=Cc2ccccc2)CC1	-3.4	0.0	-1.2	/	/	/	/
CN(C(=S)Nc1ccc(Oc2ccccc2)cc1)c1ccc(O)cc1	2.6	-4.2	7.7	1.7	30.2*	14.2	-24.0
O=c1oc(-c2ccc(F)cc2)nc2ccsc12	13.3	3.3	1.8	11.7	10.1	26.1	/
CCN1C(=O)C2C(c3ccc(-c4ccc(C(C)=O)cc4)c(OC)c3)N3CCCC[C@@]3(C(=O)OC)C2C1=O (some centres not stated)	-11.5	1.5	6.1	/	/	/	/
O=c1c(=Nc2ccccc2O)c(=O)c2ccccc12	/	/	/	4.0	49.0*	-0.5	-0.9
COC(=O)C1=C(C(=O)OC)C2N(C)c3ccccc3[C@@]23CC(C(=O)OC)N(C(=O)c2ccco2)C3=N1 (some centres not stated)	17.0	5.7	2.3	/	/	/	/
O=C1C(=Cc2cn(-c3ccccc3)nc2-c2ccc(OCc3ccccc3)cc2)SC(=S)N1CCS(=O)(=O)O	/	/	/	/	30.3*	/	10.7
COc1ccc2ccccc2c1C1CC(=O)N2CN(C)CSC2=C1C#N (configuration not stated)	11.8	8.8	-0.2	3.4	78.5*	5.4	56.1*
Cc1cc(NC2=CC(=O)C(=O)c3ccccc32)no1	/	/	/	/	80.9*	/	95.7*
Cc1cccc(C2C3C(=O)N(Cc4ccccc4)C(=O)C3[C@]3(Cc4ccccc4)C(=O)N(c4ccccc4)C(=O)N23)c1 (some centres not stated)	-2.5	8.0	4.5	/	/	/	/
NC1=C(Br)C(=O)c2ncccc2C1=O	/	/	/	/	107.3*	/	94.0*
O=C(C=Cc1cccs1)Nc1ccc(N2CCOCC2)c(S(=O)(=O)Nc2ccccc2Cl)c1	2.5	5.5	-20.5	/	/	/	/
CC1CN(C(C)CO)C(=O)c2cccc(NC(=O)Nc3ccc4c(c3)OCO4)c2OC1CN(C)S(=O)(=O)c1cccs1 (configuration not stated)	9.9	0.0	2.0	/	/	/	/
CC(CCN1C(Nc2ccccc2)=NCC1C)c1ccccc1 (configuration not stated)	6.0	3.8	-12.7	/	/	/	/
Cc1ccc(S(=O)c2snnc2C)cc1 (configuration not stated)	5.1	1.9	1.4	-7.5	-10.3	2.1	/
COc1cc(N)c2ncccc2c1Cl	7.1	5.2	11.5	/	97.0*	/	-6.3
COC(=O)C1=C(c2ccc(C(C)=O)cc2)CC2CCC1N2C(=O)NCCO (configuration not stated)	3.1	4.4	-2.0	/	/	/	/
CCc1cc(-c2cnnn2Cc2ccccc2)ccc1-c1cn(CC(C)C)nn1	/	/	/	/	29.6*	/	-9.8
CCOC(=O)C1=CCC(c2cc(OC)c(OC)c(OC)c2)N(S(=O)(=O)c2ccc(C)cc2)C1C(=O)OCC (configuration not stated)	10.2	9.0	-1.4	/	/	/	/
CC(O)(c1ccc(F)c(F)c1)c1nc(/C=C/c2ccc(C(F)(F)F)cc2)cs1 (configuration not stated)	/	/	/	/	32.5*	/	-5.6
CCCCOCC1CN(CCCC)S(=O)(=O)c2c(cccc2N(C)S(=O)(=O)c2ccc(C)cc2)O1 (configuration not stated)	/	/	/	/	32.2*	/	-1.5
SMILES	Mtb hypoxia rep	RN4220 kill	ugtP null kill	BJeLR lethal	CCHF vOTU inh-1	RecA splice inh	CCHF vOTU inh-2
CCn1cnc2cc(NCc3ccc(OC)cc3)ccc21	-0.2	-1.4	4.6	-10.7	9.6	0.8	/
Oc1ccc2ccccc2c1N=Nc1ccccc1F	7.9	5.7	-4.9	9.6	-0.1	-1.0	/
CC(=O)Nc1ccc(S(=O)(=O)NCC(=O)OCC(=O)N2CCc3ccccc32)cc1	/	4.2	5.2	1.6	29.6*	-0.7	-15.2
CCOC(=O)c1cc2sc(C)cc2n1CC(=O)NCc1ccc(F)cc1	-3.6	0.6	0.9	1.1	29.9*	-1.1	-17.1
CCCCOC(=O)C1=C(C)NC2(O)c3ccccc3C(=O)C12O (configuration not stated)	2.1	-17.4	-1.3	5.6	14.0	16.5	/
CSc1ccc(-c2nc(CN3CCCCC3c3cccnc3)c(C)o2)cc1 (configuration not stated)	3.5	-0.9	5.8	13.1	32.2*	5.3	-18.2
CSc1ccc(/C=C(/NC(=O)c2ccco2)C(=O)N2CCOCC2)cc1	8.0	4.2	12.4	-2.2	30.0*	0.9	-14.7
O=C(CN1C(=O)/C(=C2/SC(=S)N(CCS(=O)(=O)O)C2=O)c2ccccc21)Nc1cccc(C(F)(F)F)c1	15.9	7.3	6.0	/	9.4	/	/
Cc1cc(C)c(C)c(OCC(=O)NCC2CCCO2)c1 (configuration not stated)	10.7	2.8	2.2	9.7	33.1*	-1.8	-13.7
COC(=O)c1c(NC(=O)c2ccco2)sc(C(=O)N(C)C)c1C	8.0	2.9	-4.0	-2.9	32.5*	-0.1	8.2
CC=C(C)C(=O)Nc1cccc(C2=NOC3(C2)CC(C(N)=O)N(C(=O)CC(c2ccccc2)c2ccccc2)C3)c1 (configuration not stated)	0.8	7.4	4.0	/	/	/	/
CC[C@@H](C)[C@H](NC(=O)OC(C)(C)C)c1nnc(S(=O)(=O)Cc2cc(C)ccc2C)o1	2.3	12.4	32.2	2.1	9.5	/	/
COC(=O)c1cc(NS(=O)(=O)c2ccc(N3CCC(C)CC3)c([N+](=O)[O-])c2)cc(C(=O)OC)c1	3.6	-10.3	7.3	-7.1	34.0*	3.2	-3.7
CCN(CC)c1ccc(N=Cc2c(O)n(-c3ccccc3)c(=O)[nH]c2=O)cc1	5.6	5.2	7.9	-7.0	30.3*	-14.0	-20.3
COc1ccc(CC2CN3C(=NCC3C)N2CC(C)NC(=O)CCC2CCCCC2)cc1 (configuration not stated)	7.6	2.5	-8.2	/	/	/	/
CCOC(=O)C1=C(C)OC2(O)c3ccccc3C(=O)C12O (configuration not stated)	8.3	0.4	11.4	-4.8	102.8*	3.0	19.5
Cc1cc(C(=O)OCC(=O)N2CCCC2)c2ccccc2n1	9.4	6.4	6.2	-7.9	-13.6	-2.3	/
O=C1CCN(CCc2ccccc2)CCN1C(CO)Cc1ccccc1 (configuration not stated)	14.1	-2.1	-0.7	/	/	/	/
COc1ccc(C2=NO[C@@H]3C(=O)N(c4ccc5c(c4)OCCO5)C(=O)[C@H]23)cc1OC	6.7	0.6	-2.2	-4.3	0.5	10.8	/
